Results published in PubChem BioAssay (NCATS).
Several values for one entry are separate records, joined by “and”; a condition that tells them apart may be missing. Equal values may be shown once. Records with an inconclusive call do not appear. Some compounds were tested as several samples or in several runs, with calls that do not always agree. Activity calls are given as the source filed them. Unless noted, calls come from the whole dose curve; as a rule, active = well fitted curve in the direction sought with a large enough effect; inconclusive = small, poorly fitted or top-dose-only effect, or another doubt; inactive = no such curve, though single readings can be large; an effect the other way counts as inactive or inconclusive.

Tests used:
[1] = Primary qHTS for small molecule stabilizers of the endoplasmic reticulum resident proteome: Secreted ER Calcium Modulated Protein (SERCaMP) assay (AID 1508630); note: potency is the fitted concentration of half-maximal effect
Method in brief: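 GLuc-SERCaMP-expressing SH-SY5Y cells, pretreated 16 h with compound, are challenged with thapsigargin to empty ER calcium stores; after 4 h, coelenterazine is added directly to the medium and luminescence is imaged.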

[2] = A High-Content qHTS Against Drug Library for the Identification of Small Molecules that Inhibit DYT1 Early Onset Primary Dystonia-Associated Cell Pathology (AID 1645839; calls by dose curve; note: series mostly up to about 46 µM)
Method in brief: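 Readout: %pathology, the punctate EGFP-TorsinA distribution from imaging, as the primary channel and cell count as the toxicity counterscreen. HEK293 Flp-In cells expressing delE TorsinA were induced with tetracycline and treated with compound for 48 h.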

[3] = target: Cytochrome P450 2D6 (Homo sapiens) (UniProt P10635); assay: Cytochrome P450 family 2 subfamily D member 6 (CYP2D6) small molecule antagonists: luciferase biochemical (cell-free) qHTS assay (AID 1645840; active = well fitted curve in the direction sought with a large enough effect in the repeat runs; an effect the other way counts as inactive or inconclusive; note: nearly all actives have a fitted effect of over 55% in size; note: potency is the fitted concentration of half-maximal effect)
Cytochrome P450 2D6 (Homo sapiens), sequence (P10635 whole entry, looked up): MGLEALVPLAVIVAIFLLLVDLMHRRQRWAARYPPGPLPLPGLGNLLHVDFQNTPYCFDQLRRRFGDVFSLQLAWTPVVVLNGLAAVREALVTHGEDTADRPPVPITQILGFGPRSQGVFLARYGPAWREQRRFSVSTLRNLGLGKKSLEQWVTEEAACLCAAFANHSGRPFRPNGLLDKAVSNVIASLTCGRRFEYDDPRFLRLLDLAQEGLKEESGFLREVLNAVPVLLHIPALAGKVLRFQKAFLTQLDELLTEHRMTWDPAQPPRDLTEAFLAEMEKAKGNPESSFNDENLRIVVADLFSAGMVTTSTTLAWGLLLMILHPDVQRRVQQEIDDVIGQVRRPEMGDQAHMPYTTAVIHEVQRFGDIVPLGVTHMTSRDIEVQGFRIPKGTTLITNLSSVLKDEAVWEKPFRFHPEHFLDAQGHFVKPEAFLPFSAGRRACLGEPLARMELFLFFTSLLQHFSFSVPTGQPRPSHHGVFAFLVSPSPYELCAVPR
Method in brief: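 P450-Glo luminescent screen: recombinant CYP2D6 enzyme–proluciferin substrate mix preincubated with compound 10 min at room temperature, then NADPH regeneration added for 1 h at room temperature. Detection reagent added for 20 min; luciferin light read as relative luminescence units.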

[4] = target: Cytochrome P450 2C9 (Homo sapiens) (UniProt P11712); assay: Cytochrome P450 family 2 subfamily C member 9 (CYP2C9) small molecule antagonists: luciferase biochemical (cell-free) qHTS assay (AID 1645842; active = well fitted curve in the direction sought with a large enough effect in the repeat runs; an effect the other way counts as inactive or inconclusive; note: nearly all actives have a fitted effect of over 55% in size; note: potency is the fitted concentration of half-maximal effect)
Cytochrome P450 2C9 (Homo sapiens), sequence (P11712 whole entry, looked up): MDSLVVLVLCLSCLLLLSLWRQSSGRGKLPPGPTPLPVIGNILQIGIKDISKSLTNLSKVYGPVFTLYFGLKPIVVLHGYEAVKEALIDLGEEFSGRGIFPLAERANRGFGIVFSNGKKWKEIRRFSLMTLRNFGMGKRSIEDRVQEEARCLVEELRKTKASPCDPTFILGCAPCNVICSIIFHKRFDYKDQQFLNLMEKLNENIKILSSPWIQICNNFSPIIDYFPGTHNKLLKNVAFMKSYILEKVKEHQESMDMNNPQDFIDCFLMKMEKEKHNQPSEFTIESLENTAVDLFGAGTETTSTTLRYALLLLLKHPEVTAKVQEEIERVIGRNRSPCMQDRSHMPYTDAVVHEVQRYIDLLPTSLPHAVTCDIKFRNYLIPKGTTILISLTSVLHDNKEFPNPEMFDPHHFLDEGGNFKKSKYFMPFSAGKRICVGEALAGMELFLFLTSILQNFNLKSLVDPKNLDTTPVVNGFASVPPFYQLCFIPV
Method in brief: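 Luminescence, after 20 min with luciferin detection reagent, reflected CYP2C9 turnover during a 1 h NADPH-driven reaction at 37C. Enzyme-substrate mix contained 0.4% bovine serum albumin and was preincubated with compound 10 min at room temperature.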

[5] = Primary qHTS for inhibitors of nuclear receptor binding SET domain protein 2 (NSD2) in an isogenic RCH-ACV NSD2 p.E1099K mutant (9B) (AID 1645876); note: nearly all actives have a fitted effect of over 70% in size; note: potency is the fitted concentration of half-maximal effect
[6] = Primary qHTS for inhibitors of nuclear receptor binding SET domain protein 2 (NSD2) in an RCH-ACV wild type WT cells (2C) (AID 1645877); note: nearly all actives have a fitted effect of over 70% in size; note: potency is the fitted concentration of half-maximal effect
[7] = Cell Viability qHTS for small molecule stabilizers of the endoplasmic reticulum resident proteome (AID 1508629); settings: cell viability counter-screen, 100 nM thapsigargin for final 4 h;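 note: compound exposure about 46 h in total before the viability read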; note: potency is the fitted concentration of half-maximal effect;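 for max response: human SH-SY5Y neuroblastoma cells carrying the GLuc-SERCaMP reporter; % is set by controls: 0 for no effect and ±100 for the full control effect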

NC(N)=NC(N)=NCCc1ccccc1
active: Potency [3] 6.17 µM
inactive: Potency [1] | Potency [2]

NNC(=O)c1ccncc1
inactive: Potency [1] | Potency [2] | Potency [3] | Potency [4] | Potency [5] | Potency [6]

N=C(N)c1ccc(OCCCCCOc2ccc(C(=N)N)cc2)cc1
active: Potency [5] 4.73 µM and 3.72 µM | Potency [6] 4.22 µM and 4.68 µM
inactive: Potency [1] | Potency [2] | Potency [3]

Nc1ccc(S(=O)(=O)Nc2ccccn2)cc1
inactive: Potency [1] | Potency [2] | Potency [3] | Potency [4] | Potency [5] | Potency [6]

Clc1ccccc1CN1CCc2sccc2C1
inactive: Potency [1] | Potency [2]

CCC(C)(C)c1ccc(CC(C)CN2C[C@@H](C)O[C@@H](C)C2)cc1 (stereo partly drawn)
inactive: Potency [1] | Potency [2] | Potency [5]
active: Potency [3] 4.9 µM

COc1c(N2CCNC(C)C2)c(F)cc2c(=O)c(C(=O)O)cn(C3CC3)c12 (stereo not drawn)
inactive: max response [7] -1.18% and 19.6% | Potency [2] | Potency [5] | Potency [6]

CC(C)(C)C(=O)OCOP(=O)(COCCn1cnc2c(N)ncnc21)OCOC(=O)C(C)(C)C
active: Potency [5] 7.5 µM and 7.42 µM | Potency [6] 6.68 µM and 7.42 µM
inactive: Potency [1] | Potency [2] | Potency [3] | Potency [4]

CO[C@@H]1[C@@H](OC(N)=O)[C@@H](O)[C@H](Oc2ccc3c(O)c(NC(=O)c4ccc(O)c(CC=C(C)C)c4)c(=O)oc3c2C)OC1(C)C
inactive: max response [7] 49.1% | Potency [2] | Potency [5] | Potency [6]
31.6 µM (active) and inactive: Potency [1]

CN1CCCC(n2nc(Cc3ccc(Cl)cc3)c3ccccc3c2=O)CC1 (stereo not drawn)
inactive: Potency [1]

CCOc1cc(N)c(Cl)cc1C(=O)NCC1CN(Cc2ccc(F)cc2)CCO1 (stereo not drawn)
active: Potency [3] 15.5 µM | Potency [5] 21.1 µM
inactive: max response [7] -7.94% | Potency [4]

CCOC(=O)c1ccc(C#Cc2ccc3c(c2)C(C)(C)CCS3)nc1
inactive: Potency [1] | Potency [2] | Potency [3] | Potency [5] | Potency [6]

COc1ccc2cc3[n+](cc2c1OC)CCc1cc2c(cc1-3)OCO2
active: Potency [3] 1.55 µM | Potency [5] 11.9 µM and 5.9 µM | Potency [6] 11.9 µM and 3.32 µM
inactive: Potency [1] | Potency [2]

Oc1c(Cl)cc(Cl)c2cccnc12
active: Potency [7] 20 µM | Potency [5] 3.76 µM | Potency [6] 3.32 µM
inactive: Potency [1]

CCC(=O)O[C@]1(C(=O)CCl)[C@@H](C)C[C@H]2[C@@H]3CCC4=CC(=O)C=C[C@]4(C)[C@@]3(F)[C@@H](O)C[C@@]21C
inactive: Potency [1] | Potency [2]
inactive and 1 nM (active): Potency [6]
active: Potency [3] 11 µM | Potency [4] 17.4 µM | Potency [5] 23.5 µM

S=P(N1CC1)(N1CC1)N1CC1
inactive: max response [7] 22.2% | Potency [2] | Potency [5] | Potency [6]
active: Potency [3] 53 µM | Potency [4] 36.4 µM

CCN[C@H]1C[C@H](C)S(=O)(=O)c2sc(S(N)(=O)=O)cc21
inactive: Potency [1] | Potency [2] | Potency [3] | Potency [4] | Potency [5] | Potency [6]

COc1ccccc1OCC(O)COC(N)=O (stereo not drawn)
inactive: Potency [1] | Potency [2] | Potency [3] | Potency [4] | Potency [5] | Potency [6]

Nc1nc(N)nc(-c2cc(Cl)ccc2Cl)n1
inactive: Potency [1] | Potency [2] | Potency [3] | Potency [4] | Potency [5] | Potency [6]

CC(N)C12CC3CC(CC(C3)C1)C2 (stereo not drawn)
inactive: Potency [1] | Potency [2] | Potency [3] | Potency [4] | Potency [5] | Potency [6]

Cc1ncc([N+](=O)[O-])n1CCO
inactive: Potency [1] | Potency [2] | Potency [3] | Potency [4] | Potency [5] | Potency [6]

CNS(=O)(=O)Cc1ccc2[nH]cc(CCN(C)C)c2c1
inactive: Potency [1] | Potency [2] | Potency [3] | Potency [4] | Potency [5] | Potency [6]

O=c1cc(O)c(Cl)c[nH]1
inactive: Potency [1] | Potency [2] | Potency [3] | Potency [4] | Potency [5] | Potency [6]

CC(C)(Sc1cc(C(C)(C)C)c(O)c(C(C)(C)C)c1)Sc1cc(C(C)(C)C)c(O)c(C(C)(C)C)c1
inactive and 8.33 µM (active): Potency [6]
inactive: Potency [1] | Potency [2] | Potency [3] | Potency [4] | Potency [5]

CCn1cc(C(=O)O)c(=O)c2cc(F)c(N3CCNCC3)nc21
inactive: max response [7] 28.2% | Potency [1] | Potency [2] | Potency [4] | Potency [5] | Potency [6]

O=c1oc2c(O)c(O)cc3c(=O)oc4c(O)c(O)cc1c4c23
inactive: Potency [1] | Potency [2] | Potency [3] | Potency [4] | Potency [6]

CC1=NN(c2ccccc2)C(=O)C1
inactive: Potency [1] | Potency [2] | Potency [5] | Potency [6]

CN1CCN(c2c(F)cc3c(=O)c(C(=O)O)cn4c3c2OCN4C)CC1
inactive: Potency [1] | Potency [2] | Potency [4]
